Results as given in PubChem BioAssay AID2157 (National Center for Advancing Translational Sciences (NCATS), 2009).
Records with an inconclusive call do not appear. Active and inactive are the calls of the source. Calls follow the shape of the dose curve; as a rule, active = well fitted inhibition curve with a large enough effect; inconclusive = small, poorly fitted or top-dose-only effect; inactive = no such curve, though single readings can be large or run the other way.

target: Polyunsaturated fatty acid lipoxygenase ALOX15 (Homo sapiens) (UniProt P16050); experiment: Confirmation qHTS Assay for Inhibitors of 15-hLO (15-human lipoxygenase); conditions: purified enzyme, xylenol orange hydroperoxide absorbance; max response: hits give low values
Sequence (P16050 whole entry, looked up): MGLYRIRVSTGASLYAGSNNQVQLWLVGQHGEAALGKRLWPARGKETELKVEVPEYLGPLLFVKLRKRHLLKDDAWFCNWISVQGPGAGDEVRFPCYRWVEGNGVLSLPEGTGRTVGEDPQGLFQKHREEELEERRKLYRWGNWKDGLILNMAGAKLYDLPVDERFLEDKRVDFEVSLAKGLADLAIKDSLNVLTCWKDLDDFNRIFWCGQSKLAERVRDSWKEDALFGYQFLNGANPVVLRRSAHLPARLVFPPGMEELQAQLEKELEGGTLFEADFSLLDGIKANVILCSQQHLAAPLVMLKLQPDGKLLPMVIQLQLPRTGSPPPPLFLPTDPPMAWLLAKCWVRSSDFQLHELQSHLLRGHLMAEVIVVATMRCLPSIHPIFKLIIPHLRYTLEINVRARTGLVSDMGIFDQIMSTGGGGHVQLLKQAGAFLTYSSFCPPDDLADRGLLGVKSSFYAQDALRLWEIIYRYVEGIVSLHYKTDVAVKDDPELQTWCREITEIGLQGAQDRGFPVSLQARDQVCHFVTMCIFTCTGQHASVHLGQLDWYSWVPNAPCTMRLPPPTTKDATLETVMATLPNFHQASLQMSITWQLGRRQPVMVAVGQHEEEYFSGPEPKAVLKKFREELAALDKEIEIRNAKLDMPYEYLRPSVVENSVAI
Text: Assay Provider: Holman, T.R., University of California, Santa Cruz Screening Center PI: Austin, Christopher P. Screening Center: NIH Chemical Genomics Center Human lipoxygenase 15hLO-1 is a member of the closely related lipoxygenase family of enzymes which catalyze the site-specific oxidation of arachidonic acid to various hormone precursor molecules and as such is a candidate for drug development in a variety of disease areas, such as cancer and inflammation. Inhibition of 15hLO-1 activity was screened by utilizing arachidonic acid as a substrate. The extent of hydroperoxide product formation was measured by a secondary chromogenic reaction in which xylenol orange (XO, Sigma-Aldrich, cat. number 39,818-7) reacts with the ferric ions produced from the reaction between the hydroperoxide and ferrous ions. The Fe(III)-XO complex is characterized with red-shifted absorbance at 560 nm. A purified preparation of human 15hLO-1 was supplied by Professor Ted Holman, University of California, Santa Cruz. This assay includes some confirmation and follow-up compounds for related primary screening assay AID 887.
Assay Protocol: Buffer: 25 mM Hepes pH 7.5, 0.01% Triton X-100. Reagents/Controls: Buffer in columns 3 and 4 as negative control (no enzyme). Substrate solution: 50 uM arachidonic acid (Sigma-Aldrich, St. Louis, MO) final concentration dispensed throughout the plate. Enzyme: 40 nM 15hLO-1 final concentration in columns 1, 2, 5-48. Column 1 is neutral (100% activity). Column 2 contained pin-transferred titration of NDGA (nordihidroguaiaretic acid, Sigma-Aldrich, N 5023, top concentration 10 mM in DMSO, then 1:2 dilution in duplicate). (Dilution factor: 23 nL into 4 uL.) Chromogenic detection reagent (divalent iron/xylenol orange, Fe-XO): 200 uM xylenol orange plus 300 uM ferrous ammonium sulfate prepared freshly in 50 mM sulfuric acid. Assay Steps: Three uL of enzyme were dispensed to 1536-well Greiner black clear bottom plates. Compounds and controls (23 nL) were transferred via Kalypsys PinTool. The plates were incubated for 15 min at room temperature, and then 1 uL of substrate solution was added to start the reaction. After room temperature incubation for 6 minutes, 4 uL of Fe-XO solution was added to each well followed by a short spin (1000 rpm, 15 sec) and the plates were then incubated for 30 min. The absorbance at 405 and 573 nm were measured using ViewLux (Perkin-Elmer) High-throughput CCD imager and absorbance protocol settings. The 573-to-405 absorbance ratio was used to compute reaction progress.

Structure (SMILES) | Potency | max response
Cc1ccc(OCC(=O)Nc2ccc(N3CCCC3)cc2)cc1C | 15.8 µM (active) | 
O=C(C1=C(O)C(=O)N(Cc2ccco2)C1c1cccnc1)c1cc2ccccc2o1 (configuration not stated) |  | -10.1% (inactive)
COc1ccc(OC)c(NC(=O)NC2(C(F)(F)F)Oc3ccccc3O2)c1 |  | -7.82% (inactive)
COc1cccc(-c2nc(NC3CCNCC3)c3ccccc3n2)c1 |  | -13.6% (inactive)
Cc1c(N/C=C/C(=O)c2cccs2)c(=O)n(-c2ccccc2)n1C |  | -25.2% (inactive)
Cc1noc(C)c1-c1nc(N(C)Cc2ccco2)c2ccccc2n1 |  | -25.4% (inactive)
Cc1cc(Nc2nnnn2-c2ccccc2)n(-c2ccc(Cl)cc2)n1 |  | -13% (inactive)
CCOc1ccc(NS(=O)(=O)c2ccc3[nH]cc(C(=O)N(CC)CC)c(=O)c3c2)cc1 |  | -12.4% (inactive)
CN1CCN(C(c2cccnc2)c2ccc3cccnc3c2O)CC1 (configuration not stated) |  | -27.2% (inactive)
CCCCn1c(Cc2ccccc2)n[nH]c1=S |  | -14.5% (inactive)
Clc1ccc(-c2nnc(C3CCCCC3)o2)cc1 |  | -10.3% (inactive)
c1csc(C2Nc3cccc4cccc(c34)N2)c1 | 8.91 µM (active) | 
COc1ccc(NC(=O)CSc2nc(O)cc(=O)n2-c2ccccc2OC)cc1 |  | -13.4% (inactive)
CN(C)CCC(=O)c1ccc(Cl)cc1 |  | -16.6% (inactive)
NC(=O)c1cccc2c3c([nH]c12)CCCC3 | 10 µM (active) | 
O=C(Nc1nc2n(n1)C(c1ccccc1)CC(c1ccc(Cl)cc1)N2)c1ccco1 (configuration not stated) |  | -20.1% (inactive)
CCCC(=O)NC(c1ccco1)c1cc(Cl)c2cccnc2c1O (configuration not stated) |  | -17.9% (inactive)
O=C(c1ccncc1)N1CCC2(CCCN(Cc3nccs3)C2)CC1 |  | -6.92% (inactive)
COc1ccccc1-n1c(SCC(=O)Nc2ccc(C)cc2)nc(O)cc1=O |  | -8.11% (inactive)

Structure (SMILES) | Potency | max response
COC(=O)c1ccc(C(=S)N2CCOCC2)cc1 | 15.8 µM (active) | 
O=C(Nc1nnc(-c2ccco2)s1)C1CCCCC1 |  | -11.3% (inactive)
O=C(Nc1nnc(-c2ccccc2)o1)c1ccc(Cl)cc1 |  | -12.7% (inactive)
COCCSc1ccccc1C(=O)NCc1ccco1 |  | -26.5% (inactive)
CC(=O)NCCNc1ncncc1-c1ccc(N(C)C)cc1 |  | -61.2% (inactive)
Oc1ccc2ccccc2c1CNc1cnc2ccccc2c1 | 14.1 µM (active) | 
CCOC(=O)c1c(NC(=O)CN2CCOCC2)sc2c1CCCC2 | 31.6 µM (active) | 
COc1ccccc1CNc1ncncc1-c1ccoc1 | 11.2 µM (active) | 
Clc1ccc(NNc2ccnc3cc(Cl)ccc23)cc1 |  | -9.48% (inactive)
O=C(Nc1cccc(F)c1)N1CCCC2(CCN(C(=O)c3ccco3)CC2)C1 |  | -7.24% (inactive)
COC(=O)c1ccc2c(c1)C(=O)N(C1CCCCC1)C2=O |  | -13.1% (inactive)
O=C(Cc1cc(=O)[nH][nH]1)N/N=C/C=C/c1ccccc1 |  | -11.2% (inactive)
CCC(=O)N(Cc1cc(=O)[nH]c2ccccc12)C1CCCCC1 |  | -6.49% (inactive)
Cc1cccc(CNc2ncnc3ccc(-c4ccc5c(c4)OCO5)cc23)c1 |  | -24.2% (inactive)
O=C1C2C3CCCC3=C3CCCC3C2C(=O)N1c1cccc(Cl)c1 (configuration not stated) | 14.1 µM (active) | 
Cc1cc(/C=N/NC(=O)Cn2c3ccccc3c(=O)c3ccccc32)c(C)n1-c1ccccc1 | 11.2 µM (active) | 
Cc1ccc(-c2ccc(/C=C3\C(=O)ON=C3c3ccccc3)o2)c([N+](=O)[O-])c1 | 2.51 µM (active) | 
COc1cccc(-c2nccc(NCc3ccccc3OC)n2)c1 | 11.2 µM (active) | 
